Each structure is given as a SMILES string.

The assay addresses Calmodulin-1 (Homo sapiens) (UniProt P0DP23). As to the kind of experiment: calcium-bound CALM1 binders on microarrays, profiling panel, artefact control for SMM control-protein annotation, biochemical, small-molecule microarray, Cy5-labelled CALM1, plus calcium (AID 1112).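 Also: score merges spot fluorescence with signal to noise from triplicate slides.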 As to conditions: Cy5-CALM1 binding fluorescence, higher = more signal.
On to `C=C1C(=O)C=C2CN(C(=O)c3ccccc3)[C@@](Cc3ccc(OC)cc3)(C(=O)OC)[C@@H]12`, for which the composite z-score amounted to 0.311.
To `COC(=O)[C@@]1(Cc2ccc(F)cc2)[C@H]2c3cc(C(=O)N(C)C)n(C)c3C[C@H]2CN1C(=O)c1ccccc1` belongs 0.815.
To `COCCCNC(=O)[C@@]1(CCS(=O)(=O)c2ccccc2)COC(c2ccc(OCCCO)cc2)=N1` belongs 1.26; to `CO[C@H]1O[C@H](CO)[C@@H](OC(=O)Nc2ccc3c(c2)OCO3)[C@H](OC(=O)Nc2ccccc2-c2ccccc2)[C@H]1OC(=O)Nc1ccccc1-c1ccccc1`, -0.243.
To `NC(=O)N1C(=O)C2C(C1=O)C1C=C(CCCO)C2C(C2CC2)N1Cc1sc2ccccc2c1Cl` (stereo not drawn) belongs 0.459; to `C=CC[C@@]1(C(=O)OC)N=C(c2ccc(OCCCO)cc2)O[C@@H]1c1ccccc1N=[N+]=[N-]`, -0.483; to `C=CCC(OC(C)=O)[C@@H]1[C@@H](N(Cc2ccc(-c3ccccc3)cc2)C(=O)c2cccc3ccccc23)c2cc(OCCCO)ccc2N1C(=O)Cc1ccc(OC)cc1` (stereo partly drawn), 0.618.
Consider `CCOc1cc(C(O)C2C=CC3C(=O)N(c4ccccc4)C(=O)C3N2Nc2ccccc2F)ccc1O` (stereo not drawn), for which the composite z-score stood at 0.479.
To `C=CCC(OC(C)=O)[C@@H]1[C@@H](N(Cc2cc3ccccc3o2)C(=O)c2cccc3ccccc23)c2cc(OCCCO)ccc2N1C(=O)c1ccc2ccccc2n1` (stereo partly drawn) belongs 0.304; to `COc1ccc(C(O)C2C=CC3C(=O)N(C)C(=O)C3N2N(c2ccccc2)c2ccccc2)cc1` (stereo not drawn), 0.625.
The value for `O=C1O[C@@H](c2ccccc2)[C@@H](c2ccccc2)N2[C@@H](c3ccc(OCCO)cc3)[C@]3(C(=O)Nc4ccc(C#CC5(O)CCCCCC5)cc43)[C@@H](C(=O)Nc3nc4ccccc4s3)[C@H]12` was 0.646; that for `COCCOC(=O)N1C(=O)[C@@]2(c3cc(C#CCCO)ccc31)[C@H](C(N)=O)[C@H]1C(=O)O[C@H](c3ccccc3)[C@H](c3ccccc3)N1[C@@H]2c1ccccc1OCCO` was 0.114.
As to `CC1CC/C=C\[C@H]2OC34C=CCN(C(C)(C)C)C(=O)[C@H]3N(CCCO)C(=O)[C@@H]4C2C(=O)O1` (stereo partly drawn), the composite z-score turned out to be 0.588.
The value for `COc1ccc([Si](C)(C)[C@H]2[C@H](CC(=O)N3Cc4ccccc4C[C@H]3CO)O[C@@]3(C(=O)N(C)c4ccccc43)[C@@H]2C)cc1` was -1.29.
The value for `Cc1ccc(S[C@]2(C(=O)NCCCN(C)C)CC(=O)N(C3Cc4ccccc4C3)[C@@H]2c2ccc(CO)cc2I)cc1` was -0.358.
To `O=C1O[C@H](c2ccccc2)[C@H](c2ccccc2)N2[C@H]1[C@@H](C(=O)N1CCN(c3ncccn3)CC1)[C@]1(C(=O)Nc3ccc(C#CCCO)cc31)[C@H]2c1ccc(O)cc1` belongs 0.323; to `[N-]=[N+]=Nc1ccccc1C[C@]1(C(=O)N2CCOCC2)N=C(c2ccc(OCCCO)cc2)O[C@H]1c1ccccc1N=[N+]=[N-]`, -0.388; to `COc1ccc(C(=O)Nc2ccc(CN3C(=O)[C@@]4(O[C@@H](CCn5cc(CCO)nn5)[C@H]([Si](C)(C)c5ccc(OC)cc5)[C@H]4C)c4ccccc43)cc2)cc1`, -0.668.
`NC(=O)NCC#Cc1ccc2c(c1)[C@]1(C(=O)N2)[C@H](c2ccc(OCCO)cc2)N2[C@H](c3ccccc3)[C@H](c3ccccc3)OC(=O)[C@H]2[C@@H]1C(=O)NC[C@H](O)c1ccccc1`: the composite z-score is -0.194.
The value for `O=C1[C@H]2C=C(I)[C@H](C[C@@H]2c2ccccc2)[C@@]12CO2` was -0.661.
The value for `CC(C)NC(=O)[C@@H]1c2ccccc2C(=O)N(Cc2ccc(OC(F)(F)F)cc2)[C@H]1c1ccc(CO)cc1` was -0.126.
Consider `COc1ccc([Si](C)(C)[C@H]2[C@H](CC(=O)N3Cc4ccccc4C[C@H]3CO)O[C@@]3(C(=O)N(c4ccccc4)c4ccccc43)[C@@H]2C)cc1`, for which the composite z-score was -0.987.
To `CC(C)(C)N1CC=CC23O[C@@H]4/C=C\CCCOC(=O)C4[C@H]2C(=O)N(CCCO)[C@@H]3C1=O` (stereo partly drawn) belongs -0.275.
As for `O=C1C2C=CC(C(O)c3ccc([N+](=O)[O-])cc3)N(Nc3ccccc3F)C2C(=O)N1c1ccccc1` (stereo not drawn), the composite z-score is 0.378.
To `COc1ccccc1CN1C(=O)c2ccccc2[C@](Cc2ccccc2I)(C(=O)NCC(C)C)[C@@H]1c1ccc(CO)cc1` belongs -0.18; to `C=C(CCCC)/C(=C/C[C@H](OC(=O)c1ccncc1)c1ccc(OCCO)cc1)c1cnc2ccccc2c1`, -0.159; to `CCCC[C@H]1C[C@@H]1[C@@H]1N(C(C)=O)[C@H](c2cccc(OC)c2)CC12CC2`, 0.878.
In the case of `O=C1O[C@H](Cc2ccccc2)[C@@H]2[C@H]3C=CCCC=C3CN2[C@H]1Cc1ccc(O)cc1`, the composite z-score was -0.593.

The values are drawn from PubChem BioAssay.
